Bioassay records as filed in PubChem BioAssay.
Many of the other results were omitted from the sample, so hits are more common in it than they were.
KDM4E inh – qHTS Assay for Inhibitors of Human Jumonji Domain Containing 2E (JMJD2E); Lysine-specific demethylase 4E (Homo sapiens), B2RXH2; JMJD2E catalytic domain, FDH-coupled NADH fluorescence (FDH is formaldehyde dehydrogenase); Potency, µM (series often up to 57.1 µM), for the others: at the highest dose activity change, negative = inhibition, actives largely listed as inhibitors; hit rate 1.6% among 230,000; active = well fitted inhibition curve with a large enough effect, not every such curve was filed as active; inconclusive = small, poorly fitted or top-dose-only effect, or another doubt; inactive = no such curve, though single readings can be large or run the other way;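 note: potency is the fitted concentration of half-maximal effect; 0% = wells with enzyme and -100% = buffer wells without enzyme; nearly all actives have a fitted effect of over 50% in size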
Target sequence (B2RXH2 1-337 limits assumed): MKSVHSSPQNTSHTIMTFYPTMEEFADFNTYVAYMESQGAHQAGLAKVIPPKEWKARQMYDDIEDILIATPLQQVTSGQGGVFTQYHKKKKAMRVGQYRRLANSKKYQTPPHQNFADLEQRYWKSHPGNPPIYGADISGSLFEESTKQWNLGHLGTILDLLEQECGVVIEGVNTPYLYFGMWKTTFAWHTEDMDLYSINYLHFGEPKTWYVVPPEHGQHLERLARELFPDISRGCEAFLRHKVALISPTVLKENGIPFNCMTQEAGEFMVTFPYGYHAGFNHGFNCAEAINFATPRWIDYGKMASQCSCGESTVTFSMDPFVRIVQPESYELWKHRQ
Six1-Eya2 blk – qHTS Assay for Inhibitors of the Six1/Eya2 Interaction. Homeobox protein SIX1 (Homo sapiens) + Protein phosphatase EYA2 (Homo sapiens), …. AlphaScreen GST-Six1/His-Eya2 binding, biochemical; stronger effect = lower value. activity change, % (test concentration not listed). hit rate 0.56% among 360,000
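AlphaScreen with GST-Six1 and His-Eya2 (5X mix: 250 nM and 500 nM), glutathione donor and nickel acceptor beads; buffer 50 mM Tris pH 8.0, 300 mM NaCl, 1 mM TCEP; 1 h at 37 C in the dark.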
L3MBTL1 inh – qHTS Assay for the Inhibitors of L3MBTL1. Lethal(3)malignant brain tumor-like protein 1 (Homo sapiens), Q9Y468. AlphaScreen L3MBTL1–H3K9me1 peptide binding. Potency, µM (highest dose often 57.1 µM), for the others: top-dose activity, negative = inhibition, hits mostly inhibitors. hit rate 0.66% among 230,000. AID 485360, 2010; active = well fitted inhibition curve with a large enough effect; inconclusive = small, poorly fitted or top-dose-only effect; inactive = no such curve, though single readings can be large or run the other way; note: potency is the fitted concentration of half-maximal effect; nearly all actives have a fitted effect of over 60% in size
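AlphaScreen proximity signal between nickel-chelate acceptor and streptavidin donor beads (final 10 ug/mL) reports binding of 50 nM L3MBTL1 to 75 nM biotin-H3 K9me1 peptide; complex incubated with compounds 30 min at room temperature; cefsulodin titration as control.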
CtBP-E1A blk – qHTS Assay for Inhibitors of the CtBP/E1A Interaction | AlphaScreen GST-E1A/His-CtBP binding, 1536-well; stronger effect = lower value | activity change, % (concentration not given with the values) | hit rate 0.49% among 340,000
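Steps: dispense buffer (Tris pH 8.0, NaCl 300 mM, TCEP 1 mM, BSA, Tween 20); add 5X protein mix (GST-E1A, His-CtBP, 125 nM each); pin 23 nL compound; 2 h at 37 °C, dark; add 5X beads (50 ug/mL); 1 h; read.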
Starred values were filed as active, the others as inactive; ? = inconclusive; . = no result shown; [ ] = another dose, or the depositor's remark. Cut-off read from the data, not from the text of the source, unless noted: active = activity change below about -65%; inconclusive = mostly about -30% to -63%; inactive = weaker than that. Unless noted, % is set by controls: 0 for no effect and ±100 for the full control effect.

SMILES | KDM4E inh | Six1-Eya2 blk | L3MBTL1 inh | CtBP-E1A blk
COc1ccccc1NC(=O)CSc1ccc2nnc(-c3cccnc3)n2n1 | 7% | -70* | -12% | -77*
Cc1ccc(NC2CCCN(C(=O)CCC3=NNC(=O)CC3)C2)cc1C (stereo not drawn) | . | 9 | . | 0
CN(C)CCCN1C(=O)c2cccc3cccc(c23)C1=O | . | 3 | -4% | -5
COc1ccc(NC(=O)c2cc(-c3ccco3)nc3ccccc23)cc1S(=O)(=O)N1CCOCC1 | ? | -21 | -86% | -6
COc1ccccc1N1CSC2=C(C#N)C(c3ccc(SC)cc3)CC(=O)N2C1 (stereo not drawn) | 22µM* | -5 | 22µM* | -3
Cc1ccccc1N=Nc1c(O)[nH]c2ccccc12 | . | 5 | . | 2
COc1cccc(-c2ccc3ncnc(NCc4cccc(F)c4)c3c2)c1 | . | . | 7% | .
COc1ccc(/C=C2\CCCC(C(=O)C(F)(F)F)=C2O)cc1OC | 25µM* | . | . | .
CC(=O)Nc1ccc2nc3ccccc3nc2c1 | 14µM* | ? | -2% | ?
CCNc1ccc2noc3c2c1C(=O)c1ccccc1-3 | -7% | -74* | ? | -72*
COc1cccc(C2CC(=O)N3CN(c4ccccc4F)CSC3=C2C#N)c1 (stereo not drawn) | ? | -1 | . | -2
COC(=O)c1cc(C)nc2c1C(=O)C(=O)C=C2N1CCOCC1 | . | -67* | . | -68*
COC(=O)CNC(=O)C1(CC(C)C)C=CCN1C(C)=O (stereo not drawn) | 1% | . | . | .
O=C(O)C1Nc2c(Cl)cc(Cl)cc2C2C=CCC12 (stereo not drawn) | . | ? | 3.5µM* | -8
COc1cc(N=Nc2cccc(S(N)(=O)=O)c2)c2ccccc2c1N | ? | ? | -26% | -71*
Cc1nccn1CC(=O)N/N=C/c1ccccc1O | ? | -81* | -25% | -96*
NC(=NCc1ccco1)NC(=O)c1ccc(Cl)cc1 | . | -7 | . | -3
S=c1[nH]c2ccccc2s1 | 20µM* | . | . | .
CC(=NNC(=O)c1ccncc1)c1ccc(O)cc1O | . | ? | . | -76*
CCOC(=O)[C@H]1[C@H]2COc3ccc(Cl)cc3[C@@H]2N2C(=O)[C@@H](CO)NC(=O)[C@@]12C | . | -5 | -6% | 1
COc1cccc(-n2cnc(=O)c3cccnc32)c1 | 5% | -6 | 5% | 6
O=C(CN(c1cccc(Br)c1)S(=O)(=O)c1ccccc1)N/N=C/c1cc([N+](=O)[O-])ccc1O | . | -14 | . | ?
Cc1c(C(=O)NCc2cccc(C(F)(F)F)c2)sc(=O)n1Cc1ccc(C(=O)N(C)C)cc1 | . | -6 | . | 1
O=C(CCO)c1ccc(O)cc1 | ? | ? | 3.5µM* | -2
COc1cc(/C=C2\CC/C(=C\c3cc(OC)c(OC)c(OC)c3)C2=O)cc(OC)c1OC | 4% | 6 | -2% | -10
SMILES | KDM4E inh | Six1-Eya2 blk | L3MBTL1 inh | CtBP-E1A blk
c1cc2[nH]snc2c2nc(C3CC3)nc12 | 20µM* | -29 | 0% | -29
CCC(=O)Nc1cc(-c2nc3ncccc3o2)ccc1Cl | . | 5 | 0% | 4
Oc1ccc(C=NNC(=S)Nc2ccc(F)cc2)c(O)c1 | . | -80* | . | -93*
COc1ccc(CN2CCC(N(CCc3ccccc3)Cc3ccccc3)CC2)c(OC)c1 | 28µM* | -21 | . | 7
COc1cc2c(C(=O)N(C)c3ccc(F)cc3)cn(C)c(=O)c2cc1OC | . | 5 | . | -25
O=C(Nc1nc(-c2cc(F)ccc2F)cs1)c1ccccn1 | 4% | -15 | 2% | -6
CN1C(=O)C(CC(=O)O)S/C1=N\N=C\c1ccc(O)cc1O (stereo not drawn) | 25µM* | -6 | -11% | ?
CCOC(=O)Nc1ccc2c(c1)C(=NO)c1ccccc1-2 | . | -14 | . | -5
O=C(Nc1nccs1)c1nc[nH]c1C(=O)N1CCN(c2ccccc2)CC1 | . | -78* | ? | -71*
O=C(/C=C\c1cccs1)c1c(O)ccc2ccc(=O)oc12 | -5% | 4 | -3% | 9
N#Cc1c(N)nc(SCC(=O)C23CC4CC(CC(C4)C2)C3)c(C#N)c1-c1ccc(Cl)cc1 | 3.5µM* | 8 | . | 6
COCCCNC(=O)C1CCN(S(=O)(=O)c2ccc3nc4c(c(C(=O)O)c3c2)CCCCC4)CC1 | . | 1 | . | 1
O=C(NC1CCS(=O)(=O)C1)/C(=C\c1ccc(F)cc1)NC(=O)c1ccccc1 (stereo not drawn) | 3% | 7 | 33% | 14
O=c1cc(-c2ccccc2)[nH]n1-c1nc2ccccc2[nH]1 | ? | -81* | ? | -77*
COc1cc(/C=C2\C(=O)N(c3ccc(NC(C)=O)cc3)N=C2c2ccccc2)ccc1O | -26% | 2 | -3% | -1
O=C(Nc1nc2ccccc2[nH]1)c1ccc(S(=O)(=O)N2CCOCC2)cc1 | 1% | -1 | -10% | .
Cn1c(CO)nc2c3ccccc3ccc21 | . | -10 | . | 7
CCOC(=O)CCCNC(=O)N1CCc2nc(-c3ccccc3)c3c(c2C1)CO[C@@H](C)C3 | 9%[11.4 µM] | . | . | .
O=C(NCCCN1CCOCC1)C(=O)NCc1ccccc1Cl | -4% | 2 | . | 5
COCCCNC(=S)N/N=C/c1ccc(O)cc1O | 18µM* | -90* | ? | -93*
O=C1c2ccccc2-c2onc3ccc(NCc4ccco4)c1c23 | -9% | -85* | -3% | -93*
CCC1C/C(=C/c2ccco2)C(=O)/C(=C/c2ccco2)C1 (stereo not drawn) | -19% | . | 32µM* | .
Cc1ccc(C)c(N2CCN(S(=O)(=O)c3ccc4c(c3)NC(=O)CS4)CC2)c1 | . | -13 | . | -13
O=C(CSc1nc2c(cnn2-c2ccc(F)cc2)c(=O)[nH]1)N1N=C(c2cccs2)CC1c1ccc(F)cc1 (stereo not drawn) | 5µM* | . | 4% | .
O=c1oc2c(O)c(O)cc3c(=O)oc4c(O)c(O)cc1c4c23 | 2.5µM* | -74* | ? | -13
SMILES | KDM4E inh | Six1-Eya2 blk | L3MBTL1 inh | CtBP-E1A blk
COc1ccc(C2=NO[C@@H]3[C@@H]4C[C@@H]([C@H]5C(=O)N(C)C(=O)[C@@H]45)[C@H]23)cc1 | -7% | 5 | 12% | -9
COc1ccc(C(NC(=O)C(C)C)c2ccc3cccnc3c2O)cc1 (stereo not drawn) | 28µM* | -89* | . | -93*
Cc1nc2ccccc2c(=O)n1/N=C/c1ccccc1O | 25µM* | -27 | 3% | ?
Cc1sc(NC(=O)C2CSC3(C)CCC(=O)N23)nc1-c1ccc(F)cc1 (stereo not drawn) | . | 0 | . | -2
C=CCn1c(CNc2ccc(C)cc2)nnc1SCC(=O)N/N=C/c1ccc(O)cc1O | 16µM* | -86* | -7% | -82*
Cc1ccc(NC(=S)NCc2ccccn2)cc1 | -9% | -6 | 6% | -6
COc1ccc(NC(=O)c2cc3ccc(O)cc3o/c2=N\O)cc1 | . | -23 | 2% | ?
